# Assay results: paper PMC7862700, “An all-to-all approach to the identification of sequence-specific readers for epigenetic DNA modifications on cytosine”
# How the values were obtained:
# Assay in all cases: DAPPL (digital affinity profiling via proximity ligation, sequencing); 10 mM Tris-HCl pH 7.5, 50 mM NaCl, 1 mM DTT, 4% glycerol, room temperature, 30 min; GST-TFs on glutathione beads, 16-mer random dsDNA library, 0.1% formaldehyde crosslink after washing; high values mean tight binding
# Settings in all cases: protein: recombinant; tags: N-terminal GST; dsDNA, one strand shown
# [1] = target: T1, ERF (Homo sapiens, UniProt P50548 1-548)
# T1 sequence: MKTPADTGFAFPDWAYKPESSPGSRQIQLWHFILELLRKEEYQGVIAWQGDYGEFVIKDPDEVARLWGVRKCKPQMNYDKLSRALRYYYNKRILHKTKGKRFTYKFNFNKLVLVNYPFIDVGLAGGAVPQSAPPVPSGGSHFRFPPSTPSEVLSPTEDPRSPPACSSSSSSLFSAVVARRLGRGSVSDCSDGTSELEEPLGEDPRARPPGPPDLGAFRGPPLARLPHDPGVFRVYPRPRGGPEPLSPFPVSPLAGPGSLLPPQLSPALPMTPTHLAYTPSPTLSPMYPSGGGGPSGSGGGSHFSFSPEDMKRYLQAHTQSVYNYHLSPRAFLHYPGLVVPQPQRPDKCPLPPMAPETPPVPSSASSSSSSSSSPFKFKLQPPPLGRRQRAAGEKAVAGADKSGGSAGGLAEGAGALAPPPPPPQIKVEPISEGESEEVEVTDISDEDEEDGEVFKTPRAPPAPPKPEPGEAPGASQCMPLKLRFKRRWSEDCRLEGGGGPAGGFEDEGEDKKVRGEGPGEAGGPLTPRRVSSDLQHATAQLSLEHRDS
# Procedure, shortened: (§1)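 Binding signal is given per hexamer as its read frequency for a factor divided by its frequency in the tag-only sample. GST-fused human transcription factors were expressed in yeast, captured on glutathione beads, barcoded with DNA and pooled with that sample, then incubated with 200 nmole of a 16-mer random double-stranded DNA library in Tris/NaCl/DTT/glycerol buffer for 30 min at room temperature. The pools were then washed, crosslinked, proximity-ligated, amplified by PCR and sequenced on an Illumina NextSeq500.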
# [2] = target: T2, ETV3L (Homo sapiens, UniProt Q6ZN32 1-361)
# T2 sequence: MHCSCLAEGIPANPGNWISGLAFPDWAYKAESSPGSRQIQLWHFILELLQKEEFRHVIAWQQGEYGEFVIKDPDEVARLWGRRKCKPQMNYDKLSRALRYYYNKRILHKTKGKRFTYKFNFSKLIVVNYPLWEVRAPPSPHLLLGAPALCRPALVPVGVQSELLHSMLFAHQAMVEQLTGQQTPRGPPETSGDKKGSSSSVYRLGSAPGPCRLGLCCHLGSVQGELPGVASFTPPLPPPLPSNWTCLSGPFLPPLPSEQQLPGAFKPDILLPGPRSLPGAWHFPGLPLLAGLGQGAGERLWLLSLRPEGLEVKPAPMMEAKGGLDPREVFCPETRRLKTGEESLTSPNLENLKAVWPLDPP
# Procedure, shortened: as §1
# [3] = target: T3, ETS2 (Homo sapiens, UniProt P15036 1-469)
# T3 sequence: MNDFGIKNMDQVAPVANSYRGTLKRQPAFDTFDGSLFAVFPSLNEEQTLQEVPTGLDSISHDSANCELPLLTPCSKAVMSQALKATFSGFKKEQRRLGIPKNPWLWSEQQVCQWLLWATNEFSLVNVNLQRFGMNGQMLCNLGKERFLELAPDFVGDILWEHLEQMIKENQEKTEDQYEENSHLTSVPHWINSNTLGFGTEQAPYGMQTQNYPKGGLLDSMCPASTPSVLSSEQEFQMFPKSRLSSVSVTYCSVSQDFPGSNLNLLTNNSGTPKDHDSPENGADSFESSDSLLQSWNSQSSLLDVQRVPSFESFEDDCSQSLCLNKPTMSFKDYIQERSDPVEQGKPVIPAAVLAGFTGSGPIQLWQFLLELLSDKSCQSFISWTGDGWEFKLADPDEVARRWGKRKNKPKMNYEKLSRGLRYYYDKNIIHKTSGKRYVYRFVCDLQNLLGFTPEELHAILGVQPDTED
# Procedure, shortened: as §1
# [4] = target: T4, SPDEF (Homo sapiens, UniProt O95238 1-335)
# T4 sequence: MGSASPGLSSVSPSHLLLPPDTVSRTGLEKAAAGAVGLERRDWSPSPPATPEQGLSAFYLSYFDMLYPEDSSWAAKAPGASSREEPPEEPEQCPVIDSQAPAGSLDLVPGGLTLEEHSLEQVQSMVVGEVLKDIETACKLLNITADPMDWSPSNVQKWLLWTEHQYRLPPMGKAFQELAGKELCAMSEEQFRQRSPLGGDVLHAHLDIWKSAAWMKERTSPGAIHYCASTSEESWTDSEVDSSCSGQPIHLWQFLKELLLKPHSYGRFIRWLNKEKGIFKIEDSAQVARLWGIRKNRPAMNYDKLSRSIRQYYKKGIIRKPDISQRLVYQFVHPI
# Procedure, shortened: as §1
# [5] = target: T5, ETV7 (Homo sapiens, UniProt Q9Y603 1-341)
# T5 sequence: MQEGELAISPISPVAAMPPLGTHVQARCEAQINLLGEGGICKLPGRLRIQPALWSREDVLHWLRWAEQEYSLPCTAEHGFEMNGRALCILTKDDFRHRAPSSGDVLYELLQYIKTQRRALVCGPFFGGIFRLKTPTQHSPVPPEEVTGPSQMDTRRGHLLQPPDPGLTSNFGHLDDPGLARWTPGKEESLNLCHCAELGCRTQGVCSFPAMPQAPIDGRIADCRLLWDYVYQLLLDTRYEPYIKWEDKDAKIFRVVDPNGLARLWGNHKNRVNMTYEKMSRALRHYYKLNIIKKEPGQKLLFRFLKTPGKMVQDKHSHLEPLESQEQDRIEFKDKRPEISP
# Procedure, shortened: as §1
# [6] = target: T6, ELF5 (Homo sapiens, UniProt Q9UKW6-2 1-255)
# T6 sequence: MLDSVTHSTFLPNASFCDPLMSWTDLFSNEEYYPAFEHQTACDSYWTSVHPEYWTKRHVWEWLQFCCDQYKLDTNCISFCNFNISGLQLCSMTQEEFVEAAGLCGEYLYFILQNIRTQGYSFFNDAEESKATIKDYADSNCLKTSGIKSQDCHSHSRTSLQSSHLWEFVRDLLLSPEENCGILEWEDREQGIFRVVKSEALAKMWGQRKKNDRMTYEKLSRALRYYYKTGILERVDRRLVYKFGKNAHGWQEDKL
# Procedure, shortened: as §1
# [7] = target: T7, ETV3 (Homo sapiens, UniProt P41162-2 1-143)
# T7 sequence: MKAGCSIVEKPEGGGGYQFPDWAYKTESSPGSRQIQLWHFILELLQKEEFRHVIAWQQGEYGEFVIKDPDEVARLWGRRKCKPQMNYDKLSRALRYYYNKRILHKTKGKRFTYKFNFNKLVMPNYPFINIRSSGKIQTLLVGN
# Procedure, shortened: as §1
# [8] = target: ETV6 (Homo sapiens, UniProt P41212 1-452)
# ETV6, sequence (P41212 whole entry): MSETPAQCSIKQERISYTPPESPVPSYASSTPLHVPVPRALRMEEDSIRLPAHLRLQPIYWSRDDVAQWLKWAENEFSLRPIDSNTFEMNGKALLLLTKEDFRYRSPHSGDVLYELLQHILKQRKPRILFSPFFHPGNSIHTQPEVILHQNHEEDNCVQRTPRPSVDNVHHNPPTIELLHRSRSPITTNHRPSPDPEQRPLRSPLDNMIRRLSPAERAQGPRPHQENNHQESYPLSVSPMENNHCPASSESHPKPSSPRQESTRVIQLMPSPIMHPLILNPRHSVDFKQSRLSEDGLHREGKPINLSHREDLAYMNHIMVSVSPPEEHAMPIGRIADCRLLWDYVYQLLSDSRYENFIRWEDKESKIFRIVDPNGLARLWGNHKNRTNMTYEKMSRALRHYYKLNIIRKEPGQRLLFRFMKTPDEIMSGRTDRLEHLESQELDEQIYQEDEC
# Procedure, shortened: as §1
Sequence,binding signal [1],binding signal [2],binding signal [3],binding signal [4],binding signal [5],binding signal [6],binding signal [7],binding signal [8]
CGACTA,"1.31 fold enrichment (6-mer frequency, TF over GST control)","1.52 fold enrichment (6-mer frequency, TF over GST control)","1.38 fold enrichment (6-mer frequency, TF over GST control)","1.37 fold enrichment (6-mer frequency, TF over GST control)","1.31 fold enrichment (6-mer frequency, TF over GST control)","1.34 fold enrichment (6-mer frequency, TF over GST control)","1.21 fold enrichment (6-mer frequency, TF over GST control)","1.28 fold enrichment (6-mer frequency, TF over GST control)"
CCGGTC,"1.1 fold enrichment (6-mer frequency, TF over GST control)","1.13 fold enrichment (6-mer frequency, TF over GST control)","1.2 fold enrichment (6-mer frequency, TF over GST control)","1.38 fold enrichment (6-mer frequency, TF over GST control)","1.22 fold enrichment (6-mer frequency, TF over GST control)","1.13 fold enrichment (6-mer frequency, TF over GST control)","1.2 fold enrichment (6-mer frequency, TF over GST control)","1.15 fold enrichment (6-mer frequency, TF over GST control)"
TCTGTC,"1.31 fold enrichment (6-mer frequency, TF over GST control)","1.19 fold enrichment (6-mer frequency, TF over GST control)","1.23 fold enrichment (6-mer frequency, TF over GST control)","1.15 fold enrichment (6-mer frequency, TF over GST control)","1.14 fold enrichment (6-mer frequency, TF over GST control)","1.16 fold enrichment (6-mer frequency, TF over GST control)","1.05 fold enrichment (6-mer frequency, TF over GST control)","1.23 fold enrichment (6-mer frequency, TF over GST control)"
TAAATA,"1.21 fold enrichment (6-mer frequency, TF over GST control)","1.27 fold enrichment (6-mer frequency, TF over GST control)","1.27 fold enrichment (6-mer frequency, TF over GST control)","1.15 fold enrichment (6-mer frequency, TF over GST control)","1.31 fold enrichment (6-mer frequency, TF over GST control)","1.16 fold enrichment (6-mer frequency, TF over GST control)","1.28 fold enrichment (6-mer frequency, TF over GST control)","1.32 fold enrichment (6-mer frequency, TF over GST control)"
TTGTAG,"1.14 fold enrichment (6-mer frequency, TF over GST control)","1.2 fold enrichment (6-mer frequency, TF over GST control)","1.17 fold enrichment (6-mer frequency, TF over GST control)","1.09 fold enrichment (6-mer frequency, TF over GST control)","1.12 fold enrichment (6-mer frequency, TF over GST control)","1.1 fold enrichment (6-mer frequency, TF over GST control)","1.13 fold enrichment (6-mer frequency, TF over GST control)","1.13 fold enrichment (6-mer frequency, TF over GST control)"
TACATC,"1.63 fold enrichment (6-mer frequency, TF over GST control)","1.55 fold enrichment (6-mer frequency, TF over GST control)","1.66 fold enrichment (6-mer frequency, TF over GST control)","2.97 fold enrichment (6-mer frequency, TF over GST control)","1.59 fold enrichment (6-mer frequency, TF over GST control)","1.81 fold enrichment (6-mer frequency, TF over GST control)","1.68 fold enrichment (6-mer frequency, TF over GST control)","1.57 fold enrichment (6-mer frequency, TF over GST control)"
CACTAT,"1.2 fold enrichment (6-mer frequency, TF over GST control)","1.18 fold enrichment (6-mer frequency, TF over GST control)","1.25 fold enrichment (6-mer frequency, TF over GST control)","1.18 fold enrichment (6-mer frequency, TF over GST control)","1.29 fold enrichment (6-mer frequency, TF over GST control)","1.15 fold enrichment (6-mer frequency, TF over GST control)","1.2 fold enrichment (6-mer frequency, TF over GST control)","1.14 fold enrichment (6-mer frequency, TF over GST control)"
TTGCTC,"1.44 fold enrichment (6-mer frequency, TF over GST control)","1.28 fold enrichment (6-mer frequency, TF over GST control)","1.33 fold enrichment (6-mer frequency, TF over GST control)","1.2 fold enrichment (6-mer frequency, TF over GST control)","1.59 fold enrichment (6-mer frequency, TF over GST control)","1.18 fold enrichment (6-mer frequency, TF over GST control)","1.2 fold enrichment (6-mer frequency, TF over GST control)","1.22 fold enrichment (6-mer frequency, TF over GST control)"
GCAAAA,"1.14 fold enrichment (6-mer frequency, TF over GST control)","1.06 fold enrichment (6-mer frequency, TF over GST control)","1.18 fold enrichment (6-mer frequency, TF over GST control)","1 fold enrichment (6-mer frequency, TF over GST control)","1.09 fold enrichment (6-mer frequency, TF over GST control)","1.06 fold enrichment (6-mer frequency, TF over GST control)","1.07 fold enrichment (6-mer frequency, TF over GST control)","1.04 fold enrichment (6-mer frequency, TF over GST control)"
ACCTGA,"1.14 fold enrichment (6-mer frequency, TF over GST control)","1.04 fold enrichment (6-mer frequency, TF over GST control)","1.03 fold enrichment (6-mer frequency, TF over GST control)","1.14 fold enrichment (6-mer frequency, TF over GST control)","1.03 fold enrichment (6-mer frequency, TF over GST control)","1.07 fold enrichment (6-mer frequency, TF over GST control)","1.07 fold enrichment (6-mer frequency, TF over GST control)","1.09 fold enrichment (6-mer frequency, TF over GST control)"
ACAAAC,"1.11 fold enrichment (6-mer frequency, TF over GST control)","1.08 fold enrichment (6-mer frequency, TF over GST control)","1.22 fold enrichment (6-mer frequency, TF over GST control)","1.15 fold enrichment (6-mer frequency, TF over GST control)","1.11 fold enrichment (6-mer frequency, TF over GST control)","1.12 fold enrichment (6-mer frequency, TF over GST control)","1.09 fold enrichment (6-mer frequency, TF over GST control)","1.15 fold enrichment (6-mer frequency, TF over GST control)"
CAACCC,"1.22 fold enrichment (6-mer frequency, TF over GST control)","1.25 fold enrichment (6-mer frequency, TF over GST control)","1.28 fold enrichment (6-mer frequency, TF over GST control)","1.2 fold enrichment (6-mer frequency, TF over GST control)","1.15 fold enrichment (6-mer frequency, TF over GST control)","1.2 fold enrichment (6-mer frequency, TF over GST control)","1.27 fold enrichment (6-mer frequency, TF over GST control)","1.22 fold enrichment (6-mer frequency, TF over GST control)"
CTCGCT,"1.78 fold enrichment (6-mer frequency, TF over GST control)","1.87 fold enrichment (6-mer frequency, TF over GST control)","1.67 fold enrichment (6-mer frequency, TF over GST control)","1.62 fold enrichment (6-mer frequency, TF over GST control)","1.54 fold enrichment (6-mer frequency, TF over GST control)","1.55 fold enrichment (6-mer frequency, TF over GST control)","1.51 fold enrichment (6-mer frequency, TF over GST control)","1.64 fold enrichment (6-mer frequency, TF over GST control)"
GGTTTG,"1.26 fold enrichment (6-mer frequency, TF over GST control)","1.16 fold enrichment (6-mer frequency, TF over GST control)","1.15 fold enrichment (6-mer frequency, TF over GST control)","1.06 fold enrichment (6-mer frequency, TF over GST control)","1.11 fold enrichment (6-mer frequency, TF over GST control)","1.16 fold enrichment (6-mer frequency, TF over GST control)","1.25 fold enrichment (6-mer frequency, TF over GST control)","1.17 fold enrichment (6-mer frequency, TF over GST control)"
